Screening results (PubChem BioAssay)
This is one part of a sample in which hits are shown more often than they occur.
KDM4E inh: qHTS Assay for Inhibitors of Human Jumonji Domain Containing 2E (JMJD2E); Lysine-specific demethylase 4E (Homo sapiens), B2RXH2; JMJD2E catalytic domain, FDH-coupled NADH fluorescence (FDH is formaldehyde dehydrogenase); Potency, µM (top dose mostly 57.1 µM), usual class: inhibitors; 230,000 tested, 1.6% active; AID 2147, 2009; active = well fitted inhibition curve with a large enough effect, not every such curve was filed as active; inconclusive = small, poorly fitted or top-dose-only effect, or another doubt; inactive = no such curve, though single readings can be large or run the other way; also: nearly all actives have a fitted effect of over 50% in size
RECQ1 inh: qHTS Assay for Inhibitors of RecQ-Like Dna Helicase 1 (RECQ1). AID 2549, 2010. ATP-dependent DNA helicase Q1 (Homo sapiens), P46063. 240,000 tested, 0.54% active. RECQ1 DNA unwinding, red fluorescence kinetic read. Potency, µM (titrated, usually from 57.3 µM), actives largely listed as inhibitors; also: nearly all actives have a fitted effect of over 30% in size
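RECQ1T1 50 nM; forked duplex (20 bp + 30-nt ss tails) 200 nM, ATP 2 mM final; pH 8.0, 2 mM MgCl2, 2.5 ug/ml poly(dI-dC); 15 min compound preincubation; discontinuous kinetic read over 2 h at RT.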
APE1 inh: qHTS Assay for Inhibitors of the Human Apurinic/apyrimidinic Endonuclease 1 (APE1); recombinant APE1, TAMRA/BHQ-2 abasic DNA cleavage fluorescence; 350,000 tested, 0.35% active; AID 2517, 2012; DNA repair nuclease/redox regulator APEX1 (Homo sapiens), P27695; Potency, µM (series often up to 65.8 µM), usual class: inhibitors; also: nearly all actives have a fitted effect of over 55% in size
Target sequence (P27695 whole entry, looked up): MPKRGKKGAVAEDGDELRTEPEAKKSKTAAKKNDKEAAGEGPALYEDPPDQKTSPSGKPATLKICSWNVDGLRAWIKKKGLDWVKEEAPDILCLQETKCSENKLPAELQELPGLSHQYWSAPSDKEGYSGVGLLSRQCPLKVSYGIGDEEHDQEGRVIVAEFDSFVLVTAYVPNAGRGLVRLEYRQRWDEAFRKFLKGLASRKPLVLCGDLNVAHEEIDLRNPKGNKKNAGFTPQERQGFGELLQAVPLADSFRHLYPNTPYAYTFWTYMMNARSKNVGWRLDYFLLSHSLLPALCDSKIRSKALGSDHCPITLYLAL
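Kinetic fluorescence read (525 ex/598 em nm, three reads 60 s apart) of AP-site incision; signal = third minus first read. Enzyme 0.75 nM, dual-labelled THF duplex 50 nM, compound preincubation 15 min RT.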
L3MBTL1 inh-1: qHTS Assay for the Inhibitors of L3MBTL1 | Lethal(3)malignant brain tumor-like protein 1 (Homo sapiens), Q9Y468 | AlphaScreen L3MBTL1–H3K9me1 peptide binding | Potency, µM (doses to about 57.1 µM), most hits filed as inhibitors | 230,000 tested, 0.66% active; also: nearly all actives have a fitted effect of over 60% in size
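Read-out is AlphaScreen signal from streptavidin donor and nickel chelate acceptor beads (10 ug/mL final each) bridging L3MBTL1 (50 nM) and biotinylated K9-monomethylated H3(1-15) peptide (75 nM), after 30 min compound exposure at room temperature.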
GoLoco inh red: qHTS Assay for Inhibitors of RGS12 GoLoco Motif Activity (Red Fluorophore); Potency, µM (highest dose often 61.6 µM), usual class: inhibitors; AID 880, 2007; Guanine nucleotide-binding protein G(i) subunit alpha-1 (Homo sapiens), P63096; 230,000 tested, 0.44% active; Gai1:RGS12 GoLoco peptide FP, rhodamine, 10 min; active = well fitted inhibition curve with a large enough effect, not every such curve was filed as active; inactive = no such curve, though single readings can be large or run the other way; also: nearly all actives have a fitted effect of over 30% in size
BLM helicase inh: qHTS Assay for Inhibitors of Bloom's syndrome helicase (BLM) | recombinant BLM DNA unwinding, fluorescence dequenching | Potency, µM (top dose mostly 56.1 µM), actives largely listed as inhibitors | RecQ-like DNA helicase BLM (Homo sapiens), P54132 | 350,000 tested, 0.2% active; also: nearly all actives have a fitted effect of over 35% in size
L3MBTL1 inh-2: qHTS Assay for the Inhibitors of L3MBTL1: Hit Validation. 500 tested, 91% active. shares compounds with L3MBTL1 inh-1. AID 540279, 2011. L3MBTL1 methyl-lysine binding inhibition, biochemical qHTS. Potency, µM, most hits filed as inhibitors; also: nearly all actives have a fitted effect of over 70% in size
AlphaScreen ctr2: qHTS Assay for the Inhibitors of L3MBTL1: Hit Validationin AlphaScreen Counterscreen; shares compounds with L3MBTL1 inh-1; AlphaScreen counterscreen, signal inhibition; Potency, µM (series often up to 57.1 µM), hits mostly inhibitors; AID 602224, 2012; 500 tested, under 10 active
Of the large screens only hits and unclear results are named; the others gave an inactive call (follow-up assays come after a bar, where shown). Unless noted, calls follow the shape of the dose curve; as a rule, active = well fitted curve in the direction sought with a large enough effect; inconclusive = small, poorly fitted or top-dose-only effect, or another doubt; inactive = no such curve, though single readings can be large; an effect the other way counts as inactive or inconclusive.

OC(c1ccccn1)(c1ccccn1)c1ccccn1	L3MBTL1 inh-1 16µM | L3MBTL1 inh-2 21 | AlphaScreen ctr2 inactive
O=C(Nc1c(C(=O)c2ccccc2)oc2ccccc12)c1ccc(F)cc1	none (no result: KDM4E inh, RECQ1 inh, APE1 inh, L3MBTL1 inh-1, GoLoco inh red)
CCOC(=O)C(=N/O)/C(C)=N/NC(C)=O	none (no result: L3MBTL1 inh-1)
Cc1ccc(/C=C/C(=O)N2CCc3ccccc32)o1	RECQ1 inh inconclusive, APE1 inh inconclusive, L3MBTL1 inh-1 32µM, BLM helicase inh inconclusive | L3MBTL1 inh-2 6 | AlphaScreen ctr2 inactive
Cc1ccc(S(=O)(=O)N2CCN(C(=O)/C=C/c3ccco3)CC2)cc1	L3MBTL1 inh-1 28µM | L3MBTL1 inh-2 27 | AlphaScreen ctr2 inactive
O=c1oc2ccccc2cc1-c1nc(-c2cccs2)no1	none (no result: KDM4E inh, RECQ1 inh, APE1 inh, L3MBTL1 inh-1, GoLoco inh red)
O=C(c1ccc(=O)oc1)N1CCCc2ccccc21	KDM4E inh 14µM, RECQ1 inh inconclusive, APE1 inh 32µM, L3MBTL1 inh-1 18µM, BLM helicase inh inconclusive | L3MBTL1 inh-2 1.5 | AlphaScreen ctr2 inactive
Cc1cc(Br)ccc1NC(=O)CCSc1ccccc1	none
COC(=O)\C(C(C)=O)=C(/C=C/C=C/C=C/N(C)C)N(C)C	KDM4E inh 22µM, RECQ1 inh 25µM, APE1 inh 7.9µM, L3MBTL1 inh-1 7.1µM | L3MBTL1 inh-2 3 | AlphaScreen ctr2 inconclusive
CC(C)C1=CC2=CC[C@@H]3[C@](C)(CCC[C@@]3(C)C(=O)O)[C@H]2CC1	none (no result: KDM4E inh, RECQ1 inh, APE1 inh, L3MBTL1 inh-1)
Cc1cccc(NC(=O)CN2C(=O)N/C(=C\c3ccc(-c4cccc(C(=O)O)c4)o3)C2=O)c1	KDM4E inh inconclusive, APE1 inh inconclusive (no result: L3MBTL1 inh-1)
O=C(c1ccccc1)c1ccc2nc(-c3ccco3)c(-c3ccco3)nc2c1	KDM4E inh inconclusive, RECQ1 inh inconclusive, APE1 inh inconclusive, L3MBTL1 inh-1 7.9µM, BLM helicase inh 14µM | L3MBTL1 inh-2 7.5 | AlphaScreen ctr2 inactive
Cc1ccc(NC(=O)CN2CCCN(Cc3ccccc3Cl)S2(=O)=O)c(C)c1	none (no result: KDM4E inh, RECQ1 inh, APE1 inh, L3MBTL1 inh-1, GoLoco inh red)
COc1ccccc1CN1C(=O)c2ccncc2C1=O	none
CCc1ccc(NC(=O)Cn2c(=O)n(Cc3ccc(C)cc3)c(=O)c3cccnc32)cc1	none (no result: KDM4E inh, RECQ1 inh, APE1 inh, L3MBTL1 inh-1, GoLoco inh red)
Cc1ccc(S(=O)(=O)N2CCCCC2C(=O)NCc2ccco2)cc1 (stereo not drawn)	none
CNc1ncnc2c1ncn2[C@H]1C[C@H](O)[C@@H](CO)O1	none (no result: KDM4E inh, L3MBTL1 inh-1, BLM helicase inh)
O=C(C1=C[C@@H](c2ccccc2)C[C@@H](OCc2ccc(CO)cc2)O1)N1CCN(Cc2ccc3c(c2)OCO3)CC1	none
c1coc(-c2nc3ccccc3nc2-c2ccco2)c1	KDM4E inh inconclusive, RECQ1 inh inconclusive, L3MBTL1 inh-1 32µM, BLM helicase inh 16µM | L3MBTL1 inh-2 inconclusive | AlphaScreen ctr2 inactive
O=C(O)C1C2C=CC(O2)C1C(=O)NCCC1=CCCCC1 (stereo not drawn)	L3MBTL1 inh-1 18µM | L3MBTL1 inh-2 3.8 | AlphaScreen ctr2 inactive
COc1ccccc1Sc1nc(-c2ccccn2)ncc1OC	L3MBTL1 inh-1 4µM | L3MBTL1 inh-2 19 | AlphaScreen ctr2 inactive
CN(CC(=O)Nc1ccc(F)cc1)C(=O)c1cc(-c2ccco2)nc2ccccc12	L3MBTL1 inh-1 18µM (no result: KDM4E inh, RECQ1 inh, GoLoco inh red, BLM helicase inh) | L3MBTL1 inh-2 12 | AlphaScreen ctr2 inactive
